# Assay results: PubChem BioAssay AID1159580 (chemical genetic matrix, 2015)
# The campaign covered roughly 5,500 compounds. About 2,000 (36%) were called active. About 18% were inconclusive and are not listed. The list shows a part of the results. A number with no mark means an inactive call. Cut-off read from the data, not from the text of the source: active = normalized growth mostly below about 0.91 (no sharp cut-off); inconclusive = no clear call, values can overlap the other calls; inactive = mostly above about 0.92.
# Experiment: chemical genetic growth profiling, strain panel (AID 1159580);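 note: tested at 20 µM; growth read once vehicle control cultures reached saturation at 30 °C; 1 = growth at the plate median or of vehicle wells; lower values mean less growth of the strain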
# Conditions: growth OD
compound,measurement,setting,value
Nc1cc(-c2ccncc2)c[nH]c1=O,normalized growth,"S. cerevisiae deletion strains, locus YJR043C, strain POL32, hits give low values",0.89
same,normalized growth,"S. cerevisiae deletion strains, locus YJR066W, strain TOR1, hits give low values",0.973
same,normalized growth,"S. cerevisiae deletion strains, locus YJR075W, strain HOC1, hits give low values",0.942
same,normalized growth,"S. cerevisiae deletion strains, locus YKL009W, strain mrt4, hits give low values",0.977
same,normalized growth,"S. cerevisiae deletion strains, locus YKL068W, hits give low values",0.977
same,normalized growth,"S. cerevisiae deletion strains, locus YKL085W, strain MDH1 (second series), hits give low values",0.989
same,normalized growth,"S. cerevisiae deletion strains, locus YKL085W, strain MDH1, hits give low values",0.989
same,normalized growth,"S. cerevisiae deletion strains, locus YKL160W, strain elf1, hits give low values",0.689 (active)
same,normalized growth,"S. cerevisiae deletion strains, locus YKL190W, strain CNB1, hits give low values",0.974
same,normalized growth,"S. cerevisiae deletion strains, locus YKR001C, strain vps1, hits give low values",0.765 (active)
same,normalized growth,"S. cerevisiae deletion strains, locus YKR026C, strain gcn3, hits give low values",0.947
same,normalized growth,"S. cerevisiae deletion strains, locus YKR091W, strain srl3, hits give low values",0.976
same,normalized growth,"S. cerevisiae deletion strains, locus YLL001W, strain dnm1, hits give low values",0.687 (active)
same,normalized growth,"S. cerevisiae deletion strains, locus YLL026W, hits give low values",0.826 (active)
same,normalized growth,"S. cerevisiae deletion strains, locus YLL041C, strain sdh2, hits give low values",0.933
same,normalized growth,"S. cerevisiae deletion strains, locus YLR027C, strain aat2, hits give low values",0.831 (active)
same,normalized growth,"S. cerevisiae deletion strains, locus YLR039C, strain RIC1, hits give low values",0.981
same,normalized growth,"S. cerevisiae deletion strains, locus YLR058C, strain SHM2, hits give low values",0.975
same,normalized growth,"S. cerevisiae deletion strains, locus YLR102C, strain apc9, hits give low values",0.983
same,normalized growth,"S. cerevisiae deletion strains, locus YLR113W, strain HOG1, hits give low values",1.02
same,normalized growth,"S. cerevisiae deletion strains, locus YLR221C, strain rsa3, hits give low values",0.778 (active)
same,normalized growth,"S. cerevisiae deletion strains, locus YLR258W, strain gsy2, hits give low values",0.673 (active)
same,normalized growth,"S. cerevisiae deletion strains, locus YLR262C, strain YPT6 (second series), hits give low values",1.01
same,normalized growth,"S. cerevisiae deletion strains, locus YLR262C, strain YPT6, hits give low values",0.978
same,normalized growth,"S. cerevisiae deletion strains, locus YLR268W, strain sec22, hits give low values",0.908
same,normalized growth,"S. cerevisiae deletion strains, locus YLR320W, strain mms22, hits give low values",0.273 (active)
same,normalized growth,"S. cerevisiae deletion strains, locus YLR330W, strain CHS5, hits give low values",0.878 (active)
same,normalized growth,"S. cerevisiae deletion strains, locus YLR342W, strain FKS1 (second series), hits give low values",0.87
same,normalized growth,"S. cerevisiae deletion strains, locus YLR342W, strain FKS1, hits give low values",0.952
same,normalized growth,"S. cerevisiae deletion strains, locus YLR357W, strain rsc2, hits give low values",0.972
same,normalized growth,"S. cerevisiae deletion strains, locus YLR370C, strain arc18, hits give low values",0.514 (active)
same,normalized growth,"S. cerevisiae deletion strains, locus YLR384C, strain iki3, hits give low values",0.966
same,normalized growth,"S. cerevisiae deletion strains, locus YLR418C, strain cdc73, hits give low values",0.882
same,normalized growth,"S. cerevisiae deletion strains, locus YML016C, strain PPZ1, hits give low values",0.899 (active)
same,normalized growth,"S. cerevisiae deletion strains, locus YML032C, strain rad52, hits give low values",0.986
same,normalized growth,"S. cerevisiae deletion strains, locus YML120C, strain ndi1, hits give low values",0.979
same,normalized growth,"S. cerevisiae deletion strains, locus YML124C, strain tub3, hits give low values",0.971
same,normalized growth,"S. cerevisiae deletion strains, locus YMR058W, strain fet3, hits give low values",0.871 (active)
same,normalized growth,"S. cerevisiae deletion strains, locus YMR078C, strain ctf18, hits give low values",0.949
same,normalized growth,"S. cerevisiae deletion strains, locus YMR125W, strain sto1, hits give low values",0.955
same,normalized growth,"S. cerevisiae deletion strains, locus YMR129W, hits give low values",0.955
same,normalized growth,"S. cerevisiae deletion strains, locus YMR205C, strain PFK2, hits give low values",0.559 (active)
same,normalized growth,"S. cerevisiae deletion strains, locus YMR223W, strain ubp8, hits give low values",0.848 (active)
same,normalized growth,"S. cerevisiae deletion strains, locus YMR231W, strain pep5, hits give low values",0.965
same,normalized growth,"S. cerevisiae deletion strains, locus YMR263W, strain SAP30, hits give low values",0.977
same,normalized growth,"S. cerevisiae deletion strains, locus YMR307W, strain GAS1, hits give low values",0.937
same,normalized growth,"S. cerevisiae deletion strains, locus YNL067W, strain RPL9B, hits give low values",0.888
same,normalized growth,"S. cerevisiae deletion strains, locus YNL071W, strain lat1, hits give low values",0.39 (active)
same,normalized growth,"S. cerevisiae deletion strains, locus YNL183C, strain NPR1, hits give low values",0.977
same,normalized growth,"S. cerevisiae deletion strains, locus YNL209W, strain ssb2, hits give low values",0.914 (active)
same,normalized growth,"S. cerevisiae deletion strains, locus YNL233W, strain BNI4, hits give low values",0.82 (active)
same,normalized growth,"S. cerevisiae deletion strains, locus YNL248C, strain rpa49, hits give low values",0.517 (active)
same,normalized growth,"S. cerevisiae deletion strains, locus YNL250W, strain rad50, hits give low values",0.963
same,normalized growth,"S. cerevisiae deletion strains, locus YNL271C, strain bni1, hits give low values",0.989
same,normalized growth,"S. cerevisiae deletion strains, locus YNL298W, strain CLA4, hits give low values",0.988
same,normalized growth,"S. cerevisiae deletion strains, locus YNL307C, strain MCK1, hits give low values",0.163 (active)
same,normalized growth,"S. cerevisiae deletion strains, locus YNL322C, strain KRE1 (second series), hits give low values",0.907
same,normalized growth,"S. cerevisiae deletion strains, locus YNR049C, strain mso1, hits give low values",0.889 (active)
same,normalized growth,"S. cerevisiae deletion strains, locus YNR052C, strain pop2, hits give low values",0.994
same,normalized growth,"S. cerevisiae deletion strains, locus YOL006C, strain TOP1, hits give low values",0.573
same,normalized growth,"S. cerevisiae deletion strains, locus YOL012C, strain htz1",0.865
same,normalized growth,"S. cerevisiae deletion strains, locus YOL147C, strain pex11, hits give low values",0.979
same,normalized growth,"S. cerevisiae deletion strains, locus YOR001W, strain rrp6, hits give low values",0.967
same,normalized growth,"S. cerevisiae deletion strains, locus YOR061W, strain CKA2, hits give low values",0.887 (active)
same,normalized growth,"S. cerevisiae deletion strains, locus YOR069W, strain VPS5, hits give low values",0.967
same,normalized growth,"S. cerevisiae deletion strains, locus YOR070C, strain gyp1, hits give low values",0.814 (active)
same,normalized growth,"S. cerevisiae deletion strains, locus YOR080W, strain dia2, hits give low values",0.965
same,normalized growth,"S. cerevisiae deletion strains, locus YOR083W, strain WHI5, hits give low values",0.858 (active)
same,normalized growth,"S. cerevisiae deletion strains, locus YOR106W, strain vam3, hits give low values",0.587 (active)
same,normalized growth,"S. cerevisiae deletion strains, locus YOR136W, strain idh2, hits give low values",0.899 (active)
same,normalized growth,"S. cerevisiae deletion strains, locus YOR144C, strain elg1, hits give low values",0.986
same,normalized growth,"S. cerevisiae deletion strains, locus YOR184W, strain ser1, hits give low values",0.893
same,normalized growth,"S. cerevisiae deletion strains, locus YOR231W, strain MKK1, hits give low values",1.01
same,normalized growth,"S. cerevisiae deletion strains, locus YOR265W, strain rbl2, hits give low values",0.768 (active)
same,normalized growth,"S. cerevisiae deletion strains, locus YOR270C, strain vph1, hits give low values",0.451 (active)
same,normalized growth,"S. cerevisiae deletion strains, locus YOR290C, strain snf2, hits give low values",0.91
same,normalized growth,"S. cerevisiae deletion strains, locus YOR316C, strain cot1, hits give low values",0.98
same,normalized growth,"S. cerevisiae deletion strains, locus YPL051W, strain arl3, hits give low values",0.792 (active)
same,normalized growth,"S. cerevisiae deletion strains, locus YPL078C, strain atp4, hits give low values",0.973
same,normalized growth,"S. cerevisiae deletion strains, locus YPL106C, strain sse1, hits give low values",0.555 (active)
same,normalized growth,"S. cerevisiae deletion strains, locus YPL240C, strain hsp82, hits give low values",0.839 (active)
same,normalized growth,"S. cerevisiae deletion strains, locus YPL241C, strain CIN2, hits give low values",0.993
same,normalized growth,"S. cerevisiae deletion strains, locus YPL256C, strain CLN2, hits give low values",1.08
same,normalized growth,"S. cerevisiae deletion strains, locus YPR119W, strain clb2, hits give low values",0.987
same,normalized growth,"S. cerevisiae deletion strains, locus YPR141C, strain kar3, hits give low values",0.972
same,normalized growth,"S. cerevisiae deletion strains, locus YPR163C, strain tif3, hits give low values",0.603 (active)
same,normalized growth,"S. cerevisiae deletion strains, locus YPR167C, strain met16, hits give low values",0.928
same,normalized growth,"S. cerevisiae deletion strains, strain wtn01, hits give low values",0.848 (active)
same,normalized growth,"S. cerevisiae strains, strain wild type, hits give low values",0.958
